# BRCA1 expr act: increases BRCA1 expression. MCF7-BRCA1-FFLuc reporter, luminescence, 48 h; response scale: scaled: vehicle 0%, 10 µM genistein 100%. 380,000 compounds, 1.1% hits. Potency, µM (titrated, usually from 46.1 µM), inactives show at the highest dose activation, most hits filed as activators; further: nearly all actives have a fitted effect of over 80% in size
#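 Luminescence from a BRCA1-driven firefly luciferase in MCF7 cells was read after 48 h compound exposure at 37 C. Data normalized against DMSO and a 10microM genistein activation control, then curve-fitted across the titration.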
# VDR inh: vitamin D3 receptor (human) inhibition; VDR-SRC2-3 peptide fluorescence polarization, 2 h; 400,000 compounds, 0.93% hits; P11473; Potency, µM, inactives show max response, negative = inhibition, usual class: inhibitors; further: on the % scale 0 is the no-effect control and ±100 the full control effect
#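 After 23 nl compound addition and a short centrifugation, plates sat for 2 hours at ambient temperature; polarization of fluorescence then indicated loss of VDR binding to peptide SRC2-3.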
# PLK1 PBD inh: blocks phosphopeptide binding to human PLK1 polo-box domain. 360,000 compounds, 2.8% hits. AID 720504. Potency, µM, inactives show max response, negative = inhibition, actives largely listed as inhibitors. Plk1 PBD binding of FITC phosphopeptide, fluorescence polarization. P53350; further: series mostly up to about 57 µM; on the % scale 0 is the no-effect control and ±100 the full control effect; nearly all actives have a fitted effect of over 65% in size
# Tb PFK block: blocks T. brucei phosphofructokinase; O15648; AID 485367; 330,000 compounds, 0.17% hits; T. brucei PFK, ADP-Glo luminescence; Potency, µM (highest dose often 57.5 µM), inactives show at the highest dose activity, negative = inhibition, hits mostly inhibitors;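 further: 0% = uninhibited 1x PFK enzyme wells and -100% = no-enzyme wells; nearly all actives have a fitted effect of over 60% in size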
# Target sequence (O15648 whole entry, looked up): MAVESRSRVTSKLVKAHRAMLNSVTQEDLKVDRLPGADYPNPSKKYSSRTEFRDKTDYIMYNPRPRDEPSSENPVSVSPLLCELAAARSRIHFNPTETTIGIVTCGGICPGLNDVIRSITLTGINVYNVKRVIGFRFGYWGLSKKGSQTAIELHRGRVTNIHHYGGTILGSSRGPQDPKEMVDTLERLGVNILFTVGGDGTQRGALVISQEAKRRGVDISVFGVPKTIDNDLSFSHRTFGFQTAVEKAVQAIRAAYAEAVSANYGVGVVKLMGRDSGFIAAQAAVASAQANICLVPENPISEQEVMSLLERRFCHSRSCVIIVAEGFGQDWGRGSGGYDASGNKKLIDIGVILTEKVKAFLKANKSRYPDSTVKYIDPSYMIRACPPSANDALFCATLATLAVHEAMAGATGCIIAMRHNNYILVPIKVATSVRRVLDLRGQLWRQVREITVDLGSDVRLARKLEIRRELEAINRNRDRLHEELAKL
#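 ADP-Glo luminescence quantified ADP after 45 min at room temperature, with 1.25 nM T. brucei PFK, 0.1 mM ATP and 0.5 mM fructose-6-phosphate in pH 8.0 TEA buffer. qHTS titrations up to 57 µM; curves classified by quality.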
# TbPYK inh: confirmation of Trypanosoma brucei pyruvate kinase inhibitors | shares compounds with PLK1 PBD inh | recombinant TbPYK, Kinase-Glo ATP luminescence | Potency, µM (doses to about 76.9 µM), inactives show top-dose activity change, negative = inhibition, usual class: inhibitors | 890 compounds, 67% hits | AID 720569; further: on the % scale 0 is the no-effect control and ±100 the full control effect; nearly all actives have a fitted effect of over 70% in size
# TbPYK orthogonal: orthogonal confirmation of Trypanosoma brucei pyruvate kinase inhibitors | shares compounds with PLK1 PBD inh | recombinant TbPYK, ADP-Glo luminescence, 60 min | Potency, µM (doses to about 76.9 µM), for the others: at the top dose activity change, negative = inhibition, hits mostly inhibitors | 890 compounds, 62% hits | AID 720584; further: on the % scale 0 is the no-effect control and ±100 the full control effect; nearly all actives have a fitted effect of over 75% in size
# An asterisk follows results filed as active; ? = inconclusive; / = no result shown. An excerpt weighted towards active compounds, which were near 3.9% of everything screened. The call rests on the fitted dose curve; in most records, active means well fitted curve in the direction sought with a large enough effect; inconclusive means small, poorly fitted or top-dose-only effect, or another doubt; inactive means no such curve, though single readings can be large; an effect the other way counts as inactive or inconclusive. Potency means the concentration at half of the fitted maximal effect.
SMILES,BRCA1 expr act,VDR inh,PLK1 PBD inh,Tb PFK block,TbPYK inh,TbPYK orthogonal
Cc1nn(Cc2ccccc2)c(C)c1C=C1C(=O)NC(=O)NC1=O,-5%,-26%,9.5µM*,9%,18µM*,32µM*
Cc1cccc2c1=NC(=O)/C(=C/c1c(O)[nH]c(=O)[nH]c1=O)C=2,6%,?,7.5µM*,-6%,25µM*,?
COc1ccc(C)cc1NC(=O)c1cccn(Cc2cccc([N+](=O)[O-])c2)c1=O,0%,13%,/,/,/,/
O=C1NC(=O)N(Cc2ccc(F)cc2)C(=O)/C1=C\c1ccc([N+](=O)[O-])s1,-7%,?,2.7µM*,-3%,14µM*,16µM*
COc1ccc(CN2C(=O)NC(=O)/C(=C/c3ccc([N+](=O)[O-])s3)C2=O)cc1,-15%,22µM*,1.9µM*,-1%,18µM*,32µM*
C=C1C2C[C@]3(C4CC5[C@@]6(C)CC[C@H](O)[C@@]5(C3CC2=O)C4[N+]([O-])(CC)C6)[C@@H]1O (some centres undefined),/,3%,/,/,/,/
Cc1ccc(C)c(CN2CCC(n3nnc4cc(F)ccc43)CC2)c1,-14%,-11%,0%,13%,/,/
CCOC(=O)c1c(N)n(Cc2ccco2)c2nc3ccccc3nc12,-40%,-1%,-16%,-5%,/,/
CCCCc1nc2ccccc2c(=O)n1-c1cccc(OC)c1,/,-9%,/,/,/,/
COc1ccc(CN2C(=O)NC(=O)/C(=C\c3ccco3)C2=O)cc1,-10%,54%,1.2µM*,0%,28µM*,?
O=C1NC(=O)N(c2ccccc2F)C(=O)/C1=C/c1ccc(Sc2nc3ccccc3[nH]2)o1,4%,?,?,?,14µM*,16µM*
Cc1nc2cnc(N3CCNCC3)nc2n(C)c1=O,/,11%,/,/,/,/
O=C1NC(=O)C(=Cc2ccc(N3CCN(C(=O)c4ccccc4)CC3)c([N+](=O)[O-])c2)C(=O)N1,-10%,50µM*,6.7µM*,3%,32µM*,35µM*
S=c1[nH]nc(C2CC2)n1Cc1ccco1,4%,-8%,?,-7%,/,/
O=C1NC(=O)N(c2cccc(Cl)c2)C(=O)/C1=C\c1ccc(Sc2nc3ccccc3[nH]2)o1,9%,?,2.7µM*,-19%,16µM*,16µM*
CN1CCN(C(=S)c2ccc([N+](=O)[O-])cc2)CC1,3%,?,5.3µM*,-6%,5µM*,13µM*
O=C(O)CCn1cc(C=C2C(=O)NC(=S)NC2=O)c(-c2cc3ccccc3oc2=O)n1,6%,?,11µM*,-4%,5.6µM*,10µM*
CC1(C)S[C@@H]2[C@H](N)C(=O)N2C1C(=O)O (some centres undefined),/,4%,/,/,/,/
COc1cc(C=C2C(=O)NC(=O)NC2=O)ccc1OCc1ccc([N+](=O)[O-])cc1,?,?,6.7µM*,-6%,13µM*,28µM*
O=C1NC(=O)N(c2ccc3c(c2)OCO3)C(=O)/C1=C\c1ccc(-c2ccccc2C(=O)O)o1,-10%,?,3µM*,-23%,13µM*,?
Cc1cc(/C=C/c2ccnc3ccccc23)ccc1N(CCCl)CCCl,0%,/,/,/,/,/
N#Cc1ccc(CN2CCCC3(CCN(C(=O)Oc4ccccc4)CC3)C2)cc1,/,-4%,/,/,/,/
COc1ccc2c3c1O[C@H]1C(=O)CC[C@@]4(O)C(C2)N(CC2CC2)CCC314 (some centres undefined),/,12%,/,/,/,/
O=C1NC(=O)N(CCc2ccc(F)cc2)C(=O)/C1=C/c1ccco1,-2%,39%,1.1µM*,-7%,32µM*,?
C=CCN1C(=O)NC(=O)/C(=C\c2ccc(-c3ccccc3[N+](=O)[O-])o2)C1=O,-32%,18µM*,1.5µM*,24%,10µM*,25µM*
COc1ccc(-n2c(C)nc3ccccc3c2=O)c([N+](=O)[O-])c1,7%,-8%,-8%,1%,/,/
Cc1cc(/C=C2\C(=O)NC(=O)N(c3ccc(Br)cc3)C2=O)c(C)n1C,-34%,14%,-2%,3%,/,/
CC1=NNC(=O)C1Br (centres undefined),3%,?,9.5µM*,/,3.2µM*,5µM*
O=C(NC(=O)c1c(F)cccc1F)Nc1ccc(Cl)c(Oc2ncc(C(F)(F)F)cc2Cl)c1,/,12%,/,/,/,/
